DT40 TDP1 no CPT: qHTS for Inhibitors of human tyrosyl-DNA phosphodiesterase 1 (TDP1): qHTS in cells in absence of CPT. DT40 Tdp1-/- hTDP1 cells, no CPT, ATP luminescence, 48 h. Potency, µM (top dose mostly 46.2 µM), inactives show at the highest dose activity change, negative = growth inhibition, hits mostly inhibitors. 420,000 tested, 15% active; note: potency is the fitted concentration of half-maximal effect; % is set by controls: 0 for no effect and ±100 for the full control effect; nearly all actives have a fitted effect of over 55% in size
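Luminescent ATP content (CellTiter-Glo) served as the growth readout. Knockout chicken DT40 cells expressing human TDP1 were exposed to compounds without camptothecin for a minimum 48 hr at 37 °C.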
DT40 TDP1 CPT: growth inhibition of DT40 Tdp1-/-;hTDP1 cells with camptothecin (screen for TDP1 inhibitors). chicken DT40 Tdp1-/-;hTDP1 cells + 20 nM CPT, ATP luminescence, 48 h. Potency, µM (titrated, usually from 46.2 µM), for the others: at the top dose activity change, negative = growth inhibition, usual class: inhibitors. 420,000 tested, 12% active. AID 686979; note: potency is the fitted concentration of half-maximal effect; % is set by controls: 0 for no effect and ±100 for the full control effect; nearly all actives have a fitted effect of over 55% in size
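Chicken DT40 Tdp1-/- cells complemented with human TDP1, 400 cells/well, exposed to compounds plus 20 nM camptothecin for at least 48 h at 37 C; viability read as ATP content by CellTiter-Glo luminescence.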
IL-1B inflam inh: inflammasome signaling inhibition, IL-1 beta readout. THP-1 LPS/ATP IL-1B secretion, AlphaLISA, 16 h; hits give low values. activity change, % at 57.5 µM. 360,000 tested, 4.7% active. AID 743279; in the data active = activity change below about -50%; inconclusive = mostly about -30% to -49%; note: % is set by controls: 0 for no effect and ±100 for the full control effect
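Secreted IL-1B measured by AlphaLISA bead assay after 16 h compound exposure of THP-1 cells; compounds (final up to 57.5 uM) added 1 h before LPS (250 ng/mL) and ATP (1.25 mM) stimulation; lower signal means less secretion.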
HepG2 tox: HepG2 cytotoxicity, counter-screen for TGF-b inhibitors | 410,000 tested, 0.76% active | HepG2 CAGA-GFP viability, ATP luminescence, 18 h | Potency, µM (top dose mostly 46.1 µM), for inactives: at the highest dose activity change, negative = cytotoxicity, most hits filed as cytotoxic; note: potency is the fitted concentration of half-maximal effect
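HepG2 CAGA-GFP cells (1000/well, DMEM with 1% FBS) received compound, then TGF-beta at 500 pg/mL final, and were incubated 18 hours at 37 degrees C. Viability was read by CellTiter-Glo luminescence. Media-only wells were set as complete cell-killing and DMSO as no toxicity.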
TGFb inhibitor: TGF-b pathway inhibition; 410,000 tested, 1.2% active; HepG2 CAGA-GFP TGF-b/SMAD3 reporter, GFP fluorescence, 18 h; TGF-beta stimulated, 500 pg/mL final; AID 588855; Potency, µM (highest dose often 46.1 µM), for the others: at the top dose activity, negative = inhibition, usual class: inhibitors; note: potency is the fitted concentration of half-maximal effect; % is set by controls: 0 for no effect and ±100 for the full control effect; nearly all actives have a fitted effect of over 65% in size
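Inhibition of TGF-beta-driven CAGA-GFP reporter expression in HEPG2 cells is measured by cellular GFP fluorescence after 18 h stimulation with 500 pg/mL recombinant TGF-beta in 1% FBS medium at 37 degrees C.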
TDP1 inh: blocks human tyrosyl-DNA phosphodiesterase 1. Q9NUW8. AID 485290. recombinant TDP1, AlphaScreen DNA substrate cleavage. Potency, µM (top dose mostly 130 µM), for the others: at the highest dose activity change, negative = inhibition, hits mostly inhibitors. 350,000 tested, 0.28% active; note: potency is the fitted concentration of half-maximal effect; % is set by controls: 0 for no effect and ±100 for the full control effect; nearly all actives have a fitted effect of over 40% in size
Target sequence (Q9NUW8 whole entry, looked up): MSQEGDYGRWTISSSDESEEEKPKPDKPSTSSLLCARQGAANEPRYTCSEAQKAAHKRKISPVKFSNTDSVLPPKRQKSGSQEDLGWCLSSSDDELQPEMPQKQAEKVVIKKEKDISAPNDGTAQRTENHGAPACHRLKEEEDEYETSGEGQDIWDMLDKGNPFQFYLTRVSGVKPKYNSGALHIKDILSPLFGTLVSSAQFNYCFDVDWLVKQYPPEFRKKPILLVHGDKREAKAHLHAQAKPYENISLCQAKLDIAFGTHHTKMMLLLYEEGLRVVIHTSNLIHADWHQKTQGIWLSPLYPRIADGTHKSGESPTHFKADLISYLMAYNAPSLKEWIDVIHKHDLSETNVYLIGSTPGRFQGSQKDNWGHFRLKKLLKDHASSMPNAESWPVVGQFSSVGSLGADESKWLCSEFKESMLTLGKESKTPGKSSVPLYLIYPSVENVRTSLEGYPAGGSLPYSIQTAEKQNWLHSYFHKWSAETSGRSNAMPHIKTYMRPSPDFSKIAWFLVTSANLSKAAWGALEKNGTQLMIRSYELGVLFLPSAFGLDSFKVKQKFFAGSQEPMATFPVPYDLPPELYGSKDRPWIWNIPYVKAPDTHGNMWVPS
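AlphaScreen read-out: signal falls as enzyme removes the 3' tyrosine-FITC from a 5'-biotinylated DNA oligo (15 nM, 5 min, RT). Enzyme was E. coli-made recombinant Tdp1 at 1 nM, exposed to compound for 15 min beforehand; beads 10 ug/ml, 10 min.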
Numbers without * were called inactive; ? = inconclusive; . = no result shown; [ ] = remark or other dose. Hits are enriched below; roughly 18% of the tested compounds scored in any of these assays. Unless noted, calls come from the whole dose curve; as a rule, active = well fitted curve in the direction sought with a large enough effect; inconclusive = small, poorly fitted or top-dose-only effect, or another doubt; inactive = no such curve, though single readings can be large; an effect the other way counts as inactive or inconclusive.

SMILES	DT40 TDP1 no CPT	DT40 TDP1 CPT	IL-1B inflam inh	HepG2 tox	TGFb inhibitor	TDP1 inh
CC(=O)Nc1ccc(S(=O)(=O)NCCSCc2ccc(Cl)cc2Cl)cc1	18µM*	?	-56*	-58%	0%	5%
O=C(CCc1nc2ccccc2c(=O)[nH]1)N1CCN(c2ccccc2Cl)CC1	16µM*	21µM*	-4	7%	-21%	-1%
Cc1cccc(C(O)(C(=O)NNc2ccc3ccccc3n2)c2cccc(C)c2)c1	6.5µM*	6.5µM*	22	-19%	-39%	0%
CCN(CC)c1ccc(NC(=O)CN2C(=O)c3cccnc3Sc3ccccc32)c(C)c1	13µM*	16µM*	.	29%	46%	2%
S=C(NCc1ccccc1)N1CCCCC1	-13%	-3%	-19	-17%	-5%	5%
Cc1cc(=O)n2c(C(=O)Nc3ccc(C)c(C)c3)c(C(=O)Nc3ccccc3)sc2n1	16µM*	?	-4	-31%	-18%	5%
CCN(CC)C(=O)C1=C(C)N(CCCOC)C(=O)C(CC(=O)NCCN2CCOCC2)C1 (stereo not drawn)	-16%	1%	5	-7%	4%	.
Cc1cc(C)c(C(O)c2ncc(-c3cccc4ccccc34)[nH]2)c(C)c1 (stereo not drawn)	?	?	0	-26%	?	.
O=C(NC1CC(=O)N(c2ccccc2)C1)c1cc2ccccc2o1 (stereo not drawn)	?	-24%	.	4%	31%	-3%
CC(C)(C)OC(=O)CNC(=O)c1[nH]cnc1C(=O)NC(c1ccccc1)c1ccccc1	?	23µM*	?	-28%	?	.
CCN(CC)Cc1ccc(NC(=O)c2sc3cc(Cl)ccc3c2Cl)cc1	16µM*	?	.	-26%	?	.
CN(C)S(=O)(=O)c1cccc(NC(=O)CSc2nnnn2-c2ccccc2)c1	23µM*	15µM*	-2	3%	?	1%
Cc1ccc(C(=O)Nc2ccc3cn[nH]c3c2)cc1S(=O)(=O)N1CCOCC1	?	?	6	20%	2%	7%
O=S(=O)(Nc1ccccc1N1CCOCC1)c1ccccc1C(F)(F)F	18µM*	?	40	-13%	-27%	-2%
Cc1nc2ccc(C(=O)N3c4ccccc4N=C(c4ccc(C(F)(F)F)cc4)C3C(=O)NC(C)(C)C)cc2[nH]1 (stereo not drawn)	15µM*	?	37	.	.	.
Cc1cc(C)c2nc(N(Cc3cccnc3)C(=O)CCS(=O)(=O)c3ccccc3)sc2c1	4.6µM*	4.6µM*	.	1%	?	5%
CN=c1scc(-c2ccccc2F)n1/N=C/c1ccc(O)c(O)c1O	12µM*	13µM*	-14	6%	?	10%
COc1ccc(CCNC(=O)c2cc3c(-c4ccc(OC)c(OC)c4)nn(C)c3s2)cc1OC	2.9µM*	2.6µM*	.	-29%	6%	.
CCCCCCOc1ccc(/C=c2\s/c(=C(/C#N)C(=O)NCc3ccco3)n(-c3ccccc3)c2=O)cc1	6.5µM*	2.9µM*	8	22%	-2%	6%
COC(=O)C1=CN(c2ccc3c(c2)OCO3)C(N)=C(C#N)C1c1ccccc1 (stereo not drawn)	5.8µM*	5.2µM*	-19	.	.	.
O=C(c1c(F)cccc1F)N1CCCc2ccccc21	1%	9%	5	0%	4%	.
Cc1ccccc1Cn1c(=O)n(CCC(=O)NCc2ccc3c(c2)OCO3)c(=O)c2ccccc21	?	?	19	-6%	-5%	5%
CCCc1cc(=O)[nH]c(SCC(=O)NCCCC(=O)OCC)n1	-3%	-2%	29	0.45µM*	1%	-7%
CC1(C(=O)NS(=O)(=O)c2cccs2)CCN1C(=O)C1(c2ccc(Cl)cc2)CC1 (stereo not drawn)	-3%	-3%	21	8%	-20%	.
CCN(CC)c1ccc(NC(=O)Cn2c(C(C)NC(=O)c3ccc(C)cc3)nc3ccccc32)cc1 (stereo not drawn)	-7%	10%	4	5%	5%	.
SMILES	DT40 TDP1 no CPT	DT40 TDP1 CPT	IL-1B inflam inh	HepG2 tox	TGFb inhibitor	TDP1 inh
CN(C)N(C(=O)c1cc(-c2cccs2)nn1-c1ccccc1)C1CCS(=O)(=O)C1 (stereo not drawn)	-11%	-5%	-3	2%	-3%	3%
CSc1ccc(CCNC(=O)CCc2nnc3ccc(N4CCC5(CC4)OCCO5)nn23)cc1	-22%	-2%	0	-26%	-4%	1%
Cc1ccc(CC(=O)NCC(c2ccco2)N(C)C)cc1C (stereo not drawn)	9%	11%	51	4%	-7%	5%
COc1ccc(N2CCC(CNC(=O)Nc3ccc(Cl)cc3)C2)cc1 (stereo not drawn)	18µM*	?	-19	-62%	?	7%
CCN(Cc1ccncc1)S(=O)(=O)c1ccc(C(C)=O)cc1	12µM*	16µM*	0	-15%	-27%	7%
Oc1ccccc1/C=N/NC(=S)NC1CC2C=CC1C2 (stereo not drawn)	1.6µM*	1.8µM*	-100*	-161%	?	9%
CCCCc1ccc(-c2nc(NC(=O)C3C4CCC(O4)C3C(=O)O)sc2C)cc1 (stereo not drawn)	.	.	.	.	.	4%
CCN(Cc1ccccc1)C(=O)c1ccc(CNS(=O)(=O)c2ccc(C)cc2)cc1	?	?	-16	-4%	-10%	3%
O=C(c1ccc(CS(=O)Cc2cccc(Cl)c2)o1)N1CCN(c2ccc(F)cc2)CC1 (stereo not drawn)	16µM*	?	-11	-21%	-2%	.
CCCC(=O)C1=C(N(C)c2ccccc2)CC(C)(C)CC1=O	-12%	?	13	-2%	4%	.
O=C(CSc1nnnn1-c1cccnc1)NCc1cccs1	-2%	4%	12	0%	-3%	1%
COc1ccc(S(=O)(=O)Nc2ncccc2C)c2ccccc12	-13%	5%	-23	8%	0%	.
COc1ccc(OC)c(/C=C/C(=O)Oc2ccc(C(C)=O)cc2)c1	-25%	-3%	-5	-3%	-16%	.
Cc1ccc(S(=O)(=O)ON2C(=O)c3ccccc3C2=O)c(C)c1	1µM*	0.82µM*	-78*	-2%	?	0%

Compound activity: PubChem, National Center for Advancing Translational Sciences (NCATS)
